Data: PubChem BioAssay (NCI)
Compounds without any hit were thinned out: in the full panel of roughly 83,000, 20% have a hit.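 Treatment: one concentration, 48 hours, 96-well format. Scoring: percent growth, with anything below 10 considered active.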 Calls of active or inactive are those of the source.

Each compound was assayed on SNB-75 CNS (assay: NCI-60 one-dose screen, 48 h (100 = growth as untreated, 0 = no growth, -100 = all killed)). Details: 10 µM unless noted.

SMILES | growth
O=C(CSc1nccc(=O)[nH]1)Nc1ccc(-c2nc3ccccc3[nH]2)cc1 | 122% (inactive)
N[C@@H](Cc1cn(-c2ccnc3ccccc23)nn1)C(=O)O | 98.5% (inactive)
CCOC(=O)c1c(Nc2ccccc2)nn2c(N)c(C#N)c(-c3ccc(F)cc3)nc12 | 82.4% (inactive)
O=C(N/N=C/c1ccc([N+](=O)[O-])o1)c1[nH]c2ccc(Br)cc2c1-c1ccccc1 | 17.7% (inactive)
CN(C)CCCNc1c2ccc(Cl)cc2nc2c1oc1ccc(Cl)cc12 | 45.2% (inactive)
Cc1c(NC(=O)CSc2nc3sc4c(c3c(=O)n2-c2ccc(Cl)cc2)CCCC4)c(=O)n(-c2ccccc2)n1C | 72.6% (inactive)
CC(C)(C)Nc1nc2c(OCCc3ccccc3)cccn2c1-c1ccc(Cl)cc1 | 51.7% (inactive)
CN(C)CCCNc1c2ccc(Cl)cc2nc2c1oc1ccccc12 | 29.9% (inactive)
COc1ccccc1C(=O)CSc1nc(Nc2ccc(S(N)(=O)=O)cc2)c2ccccc2n1 | 106% (inactive)
COc1ccccc1/C=C/C=N/NC1=NC2C(S1)N(C)C(=O)N2C (stereo unspecified) | 18.5% (inactive)
COc1cccc(N2CCN(c3ncnc4c3[nH]c3ccc(F)cc34)C[C@@H]2C)c1 | -59% (active)
O=C(CSc1nnc(-c2ccc3nc(-c4ccc(Cl)cc4)[nH]c3c2)o1)Nc1ccc(C(=O)/C=C/c2ccc(Cl)cc2)cc1 | 90.9% (inactive)
Cc1nc2cnc(N)c(C#Cc3cncc(C(=O)Nc4ccc(Cl)c(C(F)(F)F)c4)c3)c2nc1C | 44.6% (inactive)
Cc1ccc(C(=O)Nc2cccc(C(F)(F)F)c2)cc1Nc1nc(-c2cnccn2)nc2c1cnn2C | 77.4% (inactive)
CC(=O)Oc1ccccc1C(=O)Nc1cc(C(C)C)ccc1C | 26.1% (inactive)
COc1ccc(/C=N/NC(=O)c2[nH]c3ccc(Br)cc3c2-c2ccccc2)s1 | 26.4% (inactive)
O=C(CN1C(=O)/C(=C/c2ccccc2)SC1=S)N1CCOCC1 | 98.9% (inactive)
COc1ccc(-c2nc3ccc(-c4nnc(SCC(=O)Nc5ccc(C(=O)/C=C/c6ccc(Cl)cc6)cc5)o4)cc3[nH]2)cc1OC | 106% (inactive)
CN1C(=S)N(C)C2C1NN=C1SC(c3ccccc3)=CC(=O)N12 (stereo unspecified) | 115% (inactive)

SMILES | growth
CN(C)c1ccc(/C=C2\Cc3c(F)ccc(Br)c3C2=O)cc1 | 87.8% (inactive)
CN(C)S(=O)(=O)c1oc(-c2ccccc2)nc1C#N | 96.1% (inactive)
CC(C)(C)OC(=O)N1C(=O)c2c(c3c4ccccc4[nH]c3c3ccc4ccccc4c23)C1=O | 79.5% (inactive)
Cc1[nH]nc2ncc(C#Cc3cncc(C(=O)Nc4ccc(CN5CCN(C)CC5)c(C(F)(F)F)c4)c3)cc12 | -6.21% (active)
C#Cc1nc(C2=C(C)C(=N\O)/C(=N/O)C2)cs1 | 60% (inactive)
O=c1[nH]c2ccccc2cc1CSc1ccccc1Nc1nccc(-c2ccc(C(F)(F)F)cc2)n1 | 66.4% (inactive)
COC1CCN(Cc2ccc3c(NNC(=O)c4cnccn4)nc4cc(F)ccc4n23)C1 (stereo unspecified) | 65.8% (inactive)
O=C(CN1CCOCC1)NNc1ncnc2ccccc12 | 72.7% (inactive)
Cn1c(SCC(=O)Nc2ccc(-c3nc4ccc([N+](=O)[O-])cc4[nH]3)cc2)nc2ccccc2c1=O | 93.2% (inactive)
O=C(CSc1nc2sc3c(c2c(=O)n1-c1ccc(Cl)cc1)CCCC3)N/N=C/c1ccc(F)cc1 | 107% (inactive)
O=c1/c(=C\c2ccc(-c3ccccc3)o2)sc2nc(-c3ccccc3)nn12 | 99.8% (inactive)
COC(=O)C1CCCN(S(=O)(=O)/N=C2\NC(=O)NC2=C(Cl)Cl)C1 (stereo unspecified) | 125% (inactive)
Clc1ccc2c(NCCCN3CCOCC3)c3oc4ccc(Cl)cc4c3nc2c1 | 79.6% (inactive)
N#Cc1nc(-c2ccccc2)oc1N1CC[C@@H](CO)C1 | 98.3% (inactive)
O=C(c1ccc(O)cc1)C1[C@H](c2ccc(Cl)cc2)[C@@H](c2ccccc2)NC12C(=O)Nc1ccc(Cl)cc12 (stereo partly specified) | 46.2% (inactive)
COc1cccc(OC)c1-c1nnn(C)c1C(=S)N1CCN(c2ccc([N+](=O)[O-])cc2Cl)CC1 | 92.2% (inactive)
CCCC(=O)NC(c1cccc(N(C)C)c1)c1cc(C)c2cccnc2c1O (stereo unspecified) | 76.8% (inactive)
CC(=O)Oc1ccccc1C(=O)Nc1ccc(C(=O)/C=C/c2ccncc2)cc1 | 48.4% (inactive)
C#Cc1nc(C2=C(C)C(OC(=O)CCC(=O)O)CC2)cs1 (stereo unspecified) | 98.3% (inactive)

What follows are compounds tested on SNB-19 CNS in the same assay as above. Details: 10 µM unless noted.

SMILES | growth
O=C(CSc1nccc(=O)[nH]1)Nc1ccc(-c2nc3ccccc3[nH]2)cc1 | 103% (inactive)
N[C@@H](Cc1cn(-c2ccnc3ccccc23)nn1)C(=O)O | 88.7% (inactive)
CCOC(=O)c1c(Nc2ccccc2)nn2c(N)c(C#N)c(-c3ccc(F)cc3)nc12 | 94% (inactive)
O=C(N/N=C/c1ccc([N+](=O)[O-])o1)c1[nH]c2ccc(Br)cc2c1-c1ccccc1 | 22% (inactive)
CN(C)CCCNc1c2ccc(Cl)cc2nc2c1oc1ccc(Cl)cc12 | 38.2% (inactive)
Cc1c(NC(=O)CSc2nc3sc4c(c3c(=O)n2-c2ccc(Cl)cc2)CCCC4)c(=O)n(-c2ccccc2)n1C | 79.7% (inactive)
CC(C)(C)Nc1nc2c(OCCc3ccccc3)cccn2c1-c1ccc(Cl)cc1 | 19.7% (inactive)
CN(C)CCCNc1c2ccc(Cl)cc2nc2c1oc1ccccc12 | 16.5% (inactive)
COc1ccccc1C(=O)CSc1nc(Nc2ccc(S(N)(=O)=O)cc2)c2ccccc2n1 | 85.7% (inactive)
COc1ccccc1/C=C/C=N/NC1=NC2C(S1)N(C)C(=O)N2C (stereo unspecified) | 29.1% (inactive)
COc1cccc(N2CCN(c3ncnc4c3[nH]c3ccc(F)cc34)C[C@@H]2C)c1 | -12% (active)
O=C(CSc1nnc(-c2ccc3nc(-c4ccc(Cl)cc4)[nH]c3c2)o1)Nc1ccc(C(=O)/C=C/c2ccc(Cl)cc2)cc1 | 99.5% (inactive)
Cc1nc2cnc(N)c(C#Cc3cncc(C(=O)Nc4ccc(Cl)c(C(F)(F)F)c4)c3)c2nc1C | 90% (inactive)
Cc1ccc(C(=O)Nc2cccc(C(F)(F)F)c2)cc1Nc1nc(-c2cnccn2)nc2c1cnn2C | 86% (inactive)
CC(=O)Oc1ccccc1C(=O)Nc1cc(C(C)C)ccc1C | 17.5% (inactive)
COc1ccc(/C=N/NC(=O)c2[nH]c3ccc(Br)cc3c2-c2ccccc2)s1 | 30.6% (inactive)
O=C(CN1C(=O)/C(=C/c2ccccc2)SC1=S)N1CCOCC1 | 99% (inactive)
COc1ccc(-c2nc3ccc(-c4nnc(SCC(=O)Nc5ccc(C(=O)/C=C/c6ccc(Cl)cc6)cc5)o4)cc3[nH]2)cc1OC | 109% (inactive)
CN1C(=S)N(C)C2C1NN=C1SC(c3ccccc3)=CC(=O)N12 (stereo unspecified) | 98.9% (inactive)

SMILES | growth
CN(C)c1ccc(/C=C2\Cc3c(F)ccc(Br)c3C2=O)cc1 | 93.1% (inactive)
CN(C)S(=O)(=O)c1oc(-c2ccccc2)nc1C#N | 96.1% (inactive)
CC(C)(C)OC(=O)N1C(=O)c2c(c3c4ccccc4[nH]c3c3ccc4ccccc4c23)C1=O | 97.2% (inactive)
Cc1[nH]nc2ncc(C#Cc3cncc(C(=O)Nc4ccc(CN5CCN(C)CC5)c(C(F)(F)F)c4)c3)cc12 | 50.5% (inactive)
C#Cc1nc(C2=C(C)C(=N\O)/C(=N/O)C2)cs1 | 95.6% (inactive)
O=c1[nH]c2ccccc2cc1CSc1ccccc1Nc1nccc(-c2ccc(C(F)(F)F)cc2)n1 | 59.6% (inactive)
COC1CCN(Cc2ccc3c(NNC(=O)c4cnccn4)nc4cc(F)ccc4n23)C1 (stereo unspecified) | 36.1% (inactive)
O=C(CN1CCOCC1)NNc1ncnc2ccccc12 | 102% (inactive)
Cn1c(SCC(=O)Nc2ccc(-c3nc4ccc([N+](=O)[O-])cc4[nH]3)cc2)nc2ccccc2c1=O | 85.8% (inactive)
O=C(CSc1nc2sc3c(c2c(=O)n1-c1ccc(Cl)cc1)CCCC3)N/N=C/c1ccc(F)cc1 | 101% (inactive)
O=c1/c(=C\c2ccc(-c3ccccc3)o2)sc2nc(-c3ccccc3)nn12 | 93.3% (inactive)
COC(=O)C1CCCN(S(=O)(=O)/N=C2\NC(=O)NC2=C(Cl)Cl)C1 (stereo unspecified) | 94.6% (inactive)
Clc1ccc2c(NCCCN3CCOCC3)c3oc4ccc(Cl)cc4c3nc2c1 | 69.6% (inactive)
N#Cc1nc(-c2ccccc2)oc1N1CC[C@@H](CO)C1 | 94% (inactive)
O=C(c1ccc(O)cc1)C1[C@H](c2ccc(Cl)cc2)[C@@H](c2ccccc2)NC12C(=O)Nc1ccc(Cl)cc12 (stereo partly specified) | 63% (inactive)
COc1cccc(OC)c1-c1nnn(C)c1C(=S)N1CCN(c2ccc([N+](=O)[O-])cc2Cl)CC1 | 92.7% (inactive)
CCCC(=O)NC(c1cccc(N(C)C)c1)c1cc(C)c2cccnc2c1O (stereo unspecified) | 69.3% (inactive)
CC(=O)Oc1ccccc1C(=O)Nc1ccc(C(=O)/C=C/c2ccncc2)cc1 | 76% (inactive)
C#Cc1nc(C2=C(C)C(OC(=O)CCC(=O)O)CC2)cs1 (stereo unspecified) | 104% (inactive)
